Source: PubChem (National Center for Advancing Translational Sciences (NCATS))
JMJD2E inh = JMJD2E (human) inhibition. JMJD2E catalytic domain, FDH-coupled NADH fluorescence (FDH is formaldehyde dehydrogenase). Potency, µM (top dose mostly 57.1 µM), most hits filed as inhibitors. actives 1.6% (n = 230,000); note: nearly all actives have a fitted effect of over 50% in size
Target sequence (B2RXH2 1-337 limits assumed): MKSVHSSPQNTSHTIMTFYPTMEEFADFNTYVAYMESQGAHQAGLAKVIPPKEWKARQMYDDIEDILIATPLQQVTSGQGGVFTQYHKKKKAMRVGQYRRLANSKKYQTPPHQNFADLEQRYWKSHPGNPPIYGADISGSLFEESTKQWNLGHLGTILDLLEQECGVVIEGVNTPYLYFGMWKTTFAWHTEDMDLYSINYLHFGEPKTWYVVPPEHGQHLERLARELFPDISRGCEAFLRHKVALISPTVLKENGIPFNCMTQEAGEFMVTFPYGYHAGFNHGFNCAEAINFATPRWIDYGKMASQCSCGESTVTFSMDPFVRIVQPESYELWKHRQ
ALDH1A1 block = inhibitors of human aldehyde dehydrogenase 1A1. P00352. Purified ALDH1A1, NADH fluorescence, propionaldehyde substrate. Potency, µM (doses to about 75.3 µM), hits mostly inhibitors. actives 7.3% (n = 220,000). AID 1030
PNC inhibitor = perinucleolar compartment assembly inhibition | PC3M PTB-GFP, PNC prevalence imaging, 16 h; stronger effect = lower value | AID 2417 | activity change (PNC), negative = inhibition, % at 10 µM | actives 3.1% (n = 140,000);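 active = readout at or below -70, meaning at least 70% loss of cells showing the perinucleolar compartment, a nuclear body marking cancer cells; inconclusive = readout between -30 and a set limit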
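Read-out is percentage of cells bearing a perinucleolar compartment, from automated 20x imaging of fixed, Hoechst-stained PC3M PTB-GFP cells. Cells were seeded 4 h, then exposed 16 h to compound (23 nl of library stock) in duplicate plates.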
HPGD block = inhibitors of human 15-hydroxyprostaglandin dehydrogenase (HPGD); purified HPGD, NADH fluorescence kinetic, PGE2 substrate; Potency, µM, actives largely listed as inhibitors; actives 4.3% (n = 150,000); AID 894
Target sequence (P15428 whole entry, looked up): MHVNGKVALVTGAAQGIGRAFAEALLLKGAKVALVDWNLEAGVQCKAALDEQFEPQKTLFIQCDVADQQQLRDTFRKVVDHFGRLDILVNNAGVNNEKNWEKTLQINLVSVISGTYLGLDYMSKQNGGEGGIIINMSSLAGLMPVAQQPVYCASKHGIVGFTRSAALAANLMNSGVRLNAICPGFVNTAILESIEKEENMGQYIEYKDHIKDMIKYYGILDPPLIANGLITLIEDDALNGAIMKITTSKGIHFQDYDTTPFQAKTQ
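NADH formation kinetics: reaction with 30 uM PGE2 and 1 mM NAD+ (final), 20 nM enzyme, Tris-HCl pH 8 with Tween 20, after 15 min compound preincubation at room temperature. Fluorescence change, last versus first of five reads.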
Large screens that a line does not name were inactive. This is a sample that favours compounds with a hit; in the whole collection about 11% have one here. Unless noted, calls come from the whole dose curve; as a rule, active = well fitted inhibition curve with a large enough effect (not every such curve was filed as active); inconclusive = small, poorly fitted or top-dose-only effect, or another doubt; inactive = no such curve, though single readings can be large or run the other way.

CCOC(=O)c1oc2c(C)c(O)ccc2c(=O)c1-c1nncn1-c1ccccc1	none
CC(=O)c1ccsc1-c1c(C)cc2oc(=O)cc(-c3ccccc3)c2c1C	ALDH1A1 block inconclusive, HPGD block 40µM (no result: JMJD2E inh, PNC inhibitor)
Cc1nn(-c2ccccc2)c(C)c1/C=C/C(=O)OCC(=O)Nc1ncc(C(F)(F)F)cc1Cl	ALDH1A1 block inconclusive, PNC inhibitor -113.4, HPGD block inconclusive
C=CCOC(=O)C1=C(C)Nc2nnnn2C1c1ccc(OC)cc1OC (centres undefined)	ALDH1A1 block inconclusive
CCOC(=O)c1ccc(N=c2ssnc2Cl)cc1	JMJD2E inh inconclusive, ALDH1A1 block 2µM (no result: PNC inhibitor, HPGD block)
CC(=O)C1C(c2cn(-c3ccccc3)nc2-c2cccs2)NC(=O)NC1(O)C(F)(F)F (centres undefined)	ALDH1A1 block 22µM
O=C(Nc1ccc2c(c1)CCC2)C1CCCN(c2ncccn2)C1 (centres undefined)	none
COc1cc(Cl)cc(/C=C/c2ccc3ccccc3n2)c1OC(C)=O	ALDH1A1 block inconclusive, PNC inhibitor -101, HPGD block inconclusive
CCCSC1=C(C#N)C(c2cccs2)CC(=O)N1 (centres undefined)	none (no result: ALDH1A1 block, PNC inhibitor, HPGD block)
COC(=O)c1ccc(CCc2cc(O)ccc2O)cc1	ALDH1A1 block 0.631µM, HPGD block 0.398µM (no result: JMJD2E inh, PNC inhibitor)
Cc1ccc(C)c(/C(O)=C2\C(=O)C(=O)N(Cc3cccnc3)C2c2cccnc2)c1 (centres undefined)	ALDH1A1 block inconclusive, HPGD block 25µM
O=c1[nH]c(=O)n([C@@H]2C[C@H](O)[C@H](CO)O2)cc1C(F)(F)F	none (no result: PNC inhibitor)
Cc1cccc(-c2nnc3n2N=C(c2ccccc2)CS3)c1	none
Cc1cccnc1NC(=O)NC(=O)c1ccc(C(C)(C)C)s1	none (no result: ALDH1A1 block, PNC inhibitor, HPGD block)
CCOC(=O)/C(C#N)=C1/C=Cc2ccccc2N1CC	PNC inhibitor -99
COCCn1c(C)cc(C2=NNC(=Nc3ccc(OC)cc3)SC2)c1C	JMJD2E inh inconclusive, ALDH1A1 block 10µM, PNC inhibitor inconclusive
Cc1cccc(NC(=O)CCCn2cc([N+](=O)[O-])cn2)n1	none (no result: PNC inhibitor, HPGD block)
COCC(C)n1c(SCC(=O)N2CCc3ccccc3C2)nc2ccccc2c1=O (centres undefined)	PNC inhibitor -121
CN1C(=O)CC(N2CCN(C(=O)CN3CCCC3)CC2)C1=O (centres undefined)	none
O=C(O)CCSc1nnc(COc2ccc([N+](=O)[O-])cc2)n1-c1ccccc1	none (no result: PNC inhibitor, HPGD block)
O=C1CC(SCc2nc3ccccc3[nH]2)C(=O)N1c1ccc(F)c(Cl)c1 (centres undefined)	JMJD2E inh inconclusive, ALDH1A1 block 5µM, HPGD block 22µM
Cc1cccc(C=Nc2ccc3c(c2)oc2ccccc23)c1O	PNC inhibitor inconclusive, HPGD block inconclusive
O=C(CSc1nnc(COc2ccc(F)cc2)o1)N1c2ccccc2CCc2ccccc21	ALDH1A1 block 3.16µM
Cc1sc2ncnc(OCC(=O)N3CCN(C(=O)c4ccco4)CC3)c2c1C	ALDH1A1 block 3.2µM (no result: PNC inhibitor, HPGD block)
CC1Cc2ccccc2N1CC(=O)NC(=O)NCc1ccco1 (centres undefined)	ALDH1A1 block inconclusive, PNC inhibitor -122
CC(N)(Cc1ccc(O)c(O)c1)C(=O)O (centres undefined)	JMJD2E inh 3.55µM, ALDH1A1 block 2.24µM, HPGD block 10µM (no result: PNC inhibitor)
Cc1ccco1	none (no result: JMJD2E inh, PNC inhibitor)
CCN(CC(=O)NCc1cccs1)S(=O)(=O)c1cccc(C(C)=O)c1	PNC inhibitor -83
CCOC(=O)C1=C(C)N=C2SCCC(=O)N2C1c1ccc(C(=O)OC)cc1 (centres undefined)	none
O=C(CN1CCN(Cc2ccccc2)CC1)c1ccc(Br)cc1	ALDH1A1 block 2.51µM
O=[N+]([O-])c1cccc(/C([O-])=C(/C(=S)Nc2ccccc2)[n+]2ccccc2)c1	ALDH1A1 block inconclusive
C=CCN1c2ccccc2[C@]23C[C@@H](C(=O)OC)N(S(=O)(=O)c4ccc5c(c4)OCCN5C)C2=NC(C(=O)OC)=C(C(=O)OC)[C@H]13	none (no result: PNC inhibitor)
CSc1nc(N)c2ncn([C@@H]3O[C@H](COP(=O)(O)OP(=O)(O)O)[C@H](O)[C@H]3O)c2n1	none (no result: PNC inhibitor)
CCCC(=O)O[C@]1(C(=O)CO)CCC2[C@@H]3CCC4=CC(=O)CC[C@]4(C)C3C(O)C[C@]21C (some centres undefined)	none (no result: PNC inhibitor)
CCOC(=O)c1ccc(NC(=O)CN2C(=O)C(C)SC(C)C2=O)cc1 (centres undefined)	none
O=C(/C(=C/O)N=Nc1ccccc1)c1ccco1	ALDH1A1 block 14µM (no result: PNC inhibitor, HPGD block)
CO[C@@H]1/C=C\O[C@@]2(C)Oc3c(C)c(O)c4c(c3C2=O)C(=N[C@H]2CC[C@H](O)O[C@@H]2C)C=C(NC(=O)/C(C)=C\C(=O)[C@@H]2C[C@@H]2[C@@H](O)[C@H](C)[C@@H](O)[C@H](C)[C@H](OC(C)=O)[C@@H]1C)C4=O	none (no result: JMJD2E inh, PNC inhibitor)
O=C(NC1CCCCC1)c1ccc(N2CCCC2=O)cc1	HPGD block 8.9µM
O=C(CCCSc1nc(-c2ccco2)cc(C(F)(F)F)n1)NCC1CCCO1 (centres undefined)	ALDH1A1 block inconclusive, HPGD block 7.9µM
CCn1c(-c2csc3c2CCCC3)n[nH]c1=S	ALDH1A1 block inconclusive, HPGD block 25.1µM
Cc1cccc(OCCn2c(=S)[nH]c3ccccc32)c1	ALDH1A1 block 1.26µM, PNC inhibitor inconclusive, HPGD block 2µM
Cc1cnc(CNc2ccnc(-c3ccc(N(C)C)cc3)n2)cn1	ALDH1A1 block inconclusive, HPGD block inconclusive (no result: PNC inhibitor)
O=C(O)CC1(CC(=O)Nc2ccc3c(c2)C(=O)OC3)CCCCC1	none (no result: ALDH1A1 block, PNC inhibitor, HPGD block)
CC1=NOC(=O)/C1=C\c1ccc(-c2ccc(Cl)c(C(=O)O)c2)o1	JMJD2E inh inconclusive, ALDH1A1 block 0.89µM (no result: PNC inhibitor, HPGD block)
COc1ccc(C(=O)NC(=S)Nc2ccc(N3CCOCC3)c(Cl)c2)cc1[N+](=O)[O-]	PNC inhibitor -100.0, HPGD block 8.91µM
Cc1ccc(-c2csc(=S)[nH]2)cc1	ALDH1A1 block 14µM (no result: PNC inhibitor, HPGD block)
COc1ccc(CC(=O)NCCC2=CCCCC2)cc1	ALDH1A1 block 24µM (no result: PNC inhibitor, HPGD block)
Cc1cc(=O)oc2cc(OCc3nnc(-c4ccccc4Br)o3)ccc12	JMJD2E inh inconclusive, ALDH1A1 block inconclusive, HPGD block inconclusive
COc1ccc(OCCOc2ccc(C)nc2[N+](=O)[O-])cc1	none
COc1ccc(C)cc1NC(=O)c1nn(C)cc1Br	none (no result: ALDH1A1 block, PNC inhibitor, HPGD block)
Cc1ccc(N=Cc2ccc[nH]2)c(O)c1	JMJD2E inh inconclusive, ALDH1A1 block inconclusive
C=CCNC(=O)/C(=C\C=C\c1ccccc1)NC(=O)c1ccc(OCCCC)cc1	PNC inhibitor -105
COc1ccc(-c2nnc(Nc3ccc(OC)c(C(=O)N4CCCCC4)c3)c3ccccc23)cc1	ALDH1A1 block inconclusive, HPGD block 14µM
O=C(O)c1cccc(Cl)c1Cl	none (no result: JMJD2E inh, PNC inhibitor)
Clc1nssc1=Nc1ccccc1	JMJD2E inh 10µM, ALDH1A1 block 1.58µM (no result: PNC inhibitor, HPGD block)
O=C(O)c1cc(N/N=C/C=C/c2ccccc2[N+](=O)[O-])ccc1Cl	ALDH1A1 block inconclusive (no result: PNC inhibitor, HPGD block)
O=C(Nc1ccccc1)N1CCC2(CCNCC2)CC1	none (no result: JMJD2E inh, PNC inhibitor)
Fc1ccccc1-n1[nH]nnc1=S	ALDH1A1 block 2.24µM, HPGD block 25.1µM
COc1ccccc1NC=C1C(=O)OC2(CCCCC2)OC1=O	ALDH1A1 block 0.0562µM, HPGD block inconclusive
Cc1cccc(Cn2ncc(Cl)c(Cl)c2=O)c1	ALDH1A1 block inconclusive
COC(=O)c1ccc(C(=O)Nc2ccc3nc(-c4cccnc4)[nH]c3c2)cc1	PNC inhibitor -83.1
CCc1cc2c(N[C@@H](Cc3c[nH]c4ccccc34)C(=O)O)ncnc2s1	none
NS(=O)(=O)c1cc(C(=O)OCC(=O)c2ccccc2)c(Cl)cc1Cl	ALDH1A1 block 16µM (no result: PNC inhibitor, HPGD block)
Cc1ccc(/C=C2\SC(=S)N(c3cccnc3)C2=O)o1	JMJD2E inh 11.2µM (no result: ALDH1A1 block, PNC inhibitor, HPGD block)
O=C(O)Cc1ccc(NC(=S)NCc2ccco2)cc1	none
COc1ccc(OC)c(NC(=O)COC(=O)CSc2ccc(Cl)cc2)c1	none
C[C@@]1(C(NC(=O)Cc2ccccc2)c2ccc(-c3ccccc3)cc2)C[C@H]1C1CCCCC1 (some centres undefined)	none (no result: PNC inhibitor)
Cc1ccc(CNC(=O)CCCc2ccccc2)cc1	none (no result: PNC inhibitor, HPGD block)
